Unmarked numbers belong to inactive results. Results filed as inconclusive are left out. A call without a number means that no potency is given here. Active and inactive are the calls of the source. Unless noted, calls follow the shape of the dose curve; as a rule, active = well fitted curve in the direction sought with a large enough effect; inconclusive = small, poorly fitted or top-dose-only effect, or another doubt; inactive = no such curve, though single readings can be large; an effect the other way counts as inactive or inconclusive.
Assays:
[1] = biological target: Rap guanine nucleotide exchange factor 3 (Homo sapiens) (UniProt O95398); experiment: Confirmatory qHTS for antagonist of cAMP-regulated guanine nucleotide exchange factor 3 (EPAC1) (AID 1645880); conditions: EPAC1 Rap1B-BODIPY-GDP exchange, fluorescence; activity, negative = inhibition: at 115 µM (top of the series); also: nearly all actives have a fitted effect of over 55% in size; also: potency is read from the fitted curve at half-maximal effect
Sequence of Rap guanine nucleotide exchange factor 3 (Homo sapiens) (O95398 whole entry, looked up): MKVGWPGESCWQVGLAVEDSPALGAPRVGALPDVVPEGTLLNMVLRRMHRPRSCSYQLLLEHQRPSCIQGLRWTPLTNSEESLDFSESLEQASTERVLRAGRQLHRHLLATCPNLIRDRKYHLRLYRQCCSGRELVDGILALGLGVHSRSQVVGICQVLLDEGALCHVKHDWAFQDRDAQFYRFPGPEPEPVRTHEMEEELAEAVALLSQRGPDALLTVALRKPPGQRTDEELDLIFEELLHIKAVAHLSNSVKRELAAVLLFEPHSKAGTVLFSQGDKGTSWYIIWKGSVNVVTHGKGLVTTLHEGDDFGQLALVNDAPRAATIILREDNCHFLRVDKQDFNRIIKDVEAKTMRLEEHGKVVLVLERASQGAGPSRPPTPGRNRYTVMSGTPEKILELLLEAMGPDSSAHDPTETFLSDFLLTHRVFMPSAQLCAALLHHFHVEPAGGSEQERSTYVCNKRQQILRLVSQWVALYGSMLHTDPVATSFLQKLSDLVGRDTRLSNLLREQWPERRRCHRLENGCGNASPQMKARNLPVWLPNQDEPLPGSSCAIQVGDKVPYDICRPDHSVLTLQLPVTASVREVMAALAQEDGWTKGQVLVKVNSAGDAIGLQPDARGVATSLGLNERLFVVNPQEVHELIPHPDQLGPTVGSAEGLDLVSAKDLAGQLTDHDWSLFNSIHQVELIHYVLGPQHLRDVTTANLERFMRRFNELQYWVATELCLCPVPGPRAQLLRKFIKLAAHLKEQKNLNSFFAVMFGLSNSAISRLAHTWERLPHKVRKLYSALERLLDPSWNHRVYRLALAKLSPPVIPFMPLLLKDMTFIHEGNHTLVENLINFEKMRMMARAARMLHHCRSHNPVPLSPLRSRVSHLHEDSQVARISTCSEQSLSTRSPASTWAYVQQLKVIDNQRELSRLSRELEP
In short: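 Nucleotide exchange uses 100 nM EPAC1, 250 nM RAP1B-BODIPY-GDP and 50 uM GDP, with compounds in a concentration-titration series. After 5 min at room temperature, fluorescence (480 nm ex/540 nm em) is read every 5 min for 30 min. Data are normalized to control ATA and DMSO.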

[2] = biological target: Rap guanine nucleotide exchange factor 4 (Homo sapiens) (UniProt Q8WZA2); experiment: Confirmatory qHTS for agonist of cAMP-regulated guanine nucleotide exchange factor 4 (EPAC2) (AID 1645884);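 also: nucleotide exchange releases bodipy-GDP from Rap1 and this lowers its fluorescence; nearly all actives have a fitted effect of over 65% in size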; also: potency is read from the fitted curve at half-maximal effect
Sequence of Rap guanine nucleotide exchange factor 4 (Homo sapiens) (Q8WZA2 whole entry, looked up): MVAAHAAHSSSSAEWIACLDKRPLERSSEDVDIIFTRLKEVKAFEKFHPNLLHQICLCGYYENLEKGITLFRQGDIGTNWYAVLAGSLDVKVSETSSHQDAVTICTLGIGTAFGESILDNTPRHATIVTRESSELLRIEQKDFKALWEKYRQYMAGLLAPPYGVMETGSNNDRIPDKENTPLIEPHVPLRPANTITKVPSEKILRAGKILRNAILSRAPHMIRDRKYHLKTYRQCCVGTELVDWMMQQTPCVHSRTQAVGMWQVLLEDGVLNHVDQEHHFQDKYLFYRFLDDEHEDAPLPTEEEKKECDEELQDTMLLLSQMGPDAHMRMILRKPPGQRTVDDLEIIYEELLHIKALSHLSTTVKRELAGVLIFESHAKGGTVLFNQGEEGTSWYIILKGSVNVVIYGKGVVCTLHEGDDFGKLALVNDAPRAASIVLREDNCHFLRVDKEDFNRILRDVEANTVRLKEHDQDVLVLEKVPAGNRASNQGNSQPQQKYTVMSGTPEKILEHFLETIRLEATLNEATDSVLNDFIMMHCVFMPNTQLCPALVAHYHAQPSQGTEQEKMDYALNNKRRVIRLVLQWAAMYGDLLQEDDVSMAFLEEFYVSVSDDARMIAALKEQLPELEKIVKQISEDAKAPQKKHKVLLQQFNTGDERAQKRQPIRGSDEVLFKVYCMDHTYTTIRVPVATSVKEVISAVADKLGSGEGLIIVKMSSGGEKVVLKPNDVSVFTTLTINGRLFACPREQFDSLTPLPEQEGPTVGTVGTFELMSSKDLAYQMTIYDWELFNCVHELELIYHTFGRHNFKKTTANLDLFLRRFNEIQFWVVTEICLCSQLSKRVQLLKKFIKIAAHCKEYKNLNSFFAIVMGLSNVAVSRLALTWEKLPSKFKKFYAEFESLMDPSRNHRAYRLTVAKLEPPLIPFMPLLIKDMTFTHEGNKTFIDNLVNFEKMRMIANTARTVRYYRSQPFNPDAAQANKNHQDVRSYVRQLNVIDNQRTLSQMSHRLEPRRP

[3] = biological target: Rap guanine nucleotide exchange factor 4 (Homo sapiens) (UniProt Q8WZA2); experiment: Confirmatory qHTS for antagonist of cAMP-regulated guanine nucleotide exchange factor 4 (EPAC2) (AID 1645885); also: nearly all actives have a fitted effect of over 25% in size; also: potency is read from the fitted curve at half-maximal effect
[4] = biological target: Rap guanine nucleotide exchange factor 3 (Homo sapiens) (UniProt O95398); experiment: Counterscreen qHTS for antagonist of cAMP-regulated guanine nucleotide exchange factor 3 (EPAC1) (AID 1645888);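 also: fluorescence loss as bound BODIPY-GDP is released from Rap1B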
In short: (§1)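 Rap1B-BODIPY-GDP 250 nM + GDP 50 uM; cpds 7-pt, final 9.74 nM–152 uM (activator mode) or from 7.32 nM upwards (inhibitor mode); RT; FI 480/540 nm at 5 and 30 min, then ± cAMP, reread.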

[5] = biological target: Rap guanine nucleotide exchange factor 3 (Homo sapiens) (UniProt O95398); experiment: Counterscreen qHTS for agonist of cAMP-regulated guanine nucleotide exchange factor 3 (EPAC1) (AID 1645889); also: nearly all actives have a fitted effect of over 40% in size; also: potency is read from the fitted curve at half-maximal effect
In short: as §1

[6] = biological target: Tumor susceptibility gene 101 protein (Homo sapiens) (UniProt Q99816); experiment: qHTS Assay for Iinhibitors of HIV-1 Budding by Blocking the Interaction of PTAP/TSG101: Hit Validation (AID 651600); also: potency is read from the fitted curve at half-maximal effect; nearly all actives have a fitted effect of over 70% in size
Sequence of Tumor susceptibility gene 101 protein (Homo sapiens) (Q99816 whole entry, looked up, the tested form may be a part): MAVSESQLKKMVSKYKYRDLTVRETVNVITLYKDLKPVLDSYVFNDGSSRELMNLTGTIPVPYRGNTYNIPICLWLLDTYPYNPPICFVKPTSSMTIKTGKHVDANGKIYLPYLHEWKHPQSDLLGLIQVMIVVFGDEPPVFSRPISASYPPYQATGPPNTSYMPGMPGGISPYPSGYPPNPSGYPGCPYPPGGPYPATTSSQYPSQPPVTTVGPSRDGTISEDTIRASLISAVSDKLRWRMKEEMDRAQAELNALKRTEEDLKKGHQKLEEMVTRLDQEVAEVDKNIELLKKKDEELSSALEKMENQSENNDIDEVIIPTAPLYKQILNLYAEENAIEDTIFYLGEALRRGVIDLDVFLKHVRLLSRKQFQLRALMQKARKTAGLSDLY
In short: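 Compounds are added to the Tsg101 binding domain (10 uM final) in pH 7.5 HEPES buffer. FITC-PTAP peptide follows at 50 nM final. After 20 min at r.t., polarized FITC emission is measured.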

[7] = Stat Signaling Pathway (AID 446; active = well fitted curve in either direction with a large enough effect, not every such curve was filed as active;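 also: ME-180 cervical cancer cells given 40 pM IL-6 alongside compound; SIE-controlled beta-lactamase reporter measured as 460/530 nm FRET emission ratio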)
In short: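 ME-180 cells carrying a SIE-driven beta-lactamase reporter are stimulated with 40 pM IL-6 for 5 h at 37C in the presence of compound. The 460/530 nm FRET substrate ratio is read after 2.5 h at RT. Data are normalised to 300 pM IL-6 and to 125 nM JAK inhibitor controls.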

[8] = biological target: Glucocorticoid receptor (Homo sapiens) (UniProt P04150); experiment: GR-GFP Redistribution (AID 450;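 active = compounds whose dose series gives a full or clear partial fitted curve of increased nuclear translocation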; also: potency is read from the fitted curve at half-maximal effect); conditions: U2OS GR-GFP nuclear translocation, laser cytometry, 2 h
Sequence of Glucocorticoid receptor (Homo sapiens) (P04150 whole entry, looked up): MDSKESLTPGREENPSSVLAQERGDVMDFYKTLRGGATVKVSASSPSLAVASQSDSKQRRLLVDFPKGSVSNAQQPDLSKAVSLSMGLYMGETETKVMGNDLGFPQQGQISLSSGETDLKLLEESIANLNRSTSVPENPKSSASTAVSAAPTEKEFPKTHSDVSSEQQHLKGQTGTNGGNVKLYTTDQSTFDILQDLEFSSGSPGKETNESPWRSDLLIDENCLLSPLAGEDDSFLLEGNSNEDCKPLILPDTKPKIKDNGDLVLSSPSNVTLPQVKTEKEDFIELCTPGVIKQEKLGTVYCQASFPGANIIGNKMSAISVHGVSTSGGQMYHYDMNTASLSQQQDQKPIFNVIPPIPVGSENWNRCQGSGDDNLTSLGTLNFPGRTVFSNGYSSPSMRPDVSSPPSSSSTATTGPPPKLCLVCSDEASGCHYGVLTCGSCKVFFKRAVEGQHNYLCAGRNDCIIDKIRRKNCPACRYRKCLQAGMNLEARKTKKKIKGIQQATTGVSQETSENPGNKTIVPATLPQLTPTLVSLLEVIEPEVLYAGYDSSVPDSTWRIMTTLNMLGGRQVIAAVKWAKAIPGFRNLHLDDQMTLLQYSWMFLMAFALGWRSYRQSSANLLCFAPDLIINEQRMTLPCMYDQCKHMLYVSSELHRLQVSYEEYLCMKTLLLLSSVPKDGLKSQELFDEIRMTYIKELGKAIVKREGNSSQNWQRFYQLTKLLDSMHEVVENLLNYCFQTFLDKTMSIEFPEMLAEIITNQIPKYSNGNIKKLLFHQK

With `Cc1ccc(N2C(=O)c3cccc4c(N)ccc(c34)C2=O)c2cccnc12` as the molecule, how does the Potency [1] read?
The Potency was “inactive”.

What about the Potency [2] of the same molecule?
The Potency was 112 µM (active).

And the Potency [3]?
Its Potency is “inactive”.

What about the Potency [4] of the same molecule?
Its Potency is “inactive”.

What about the Potency [5] of the same molecule?
The Potency was 10 µM (active).

Which Potency [1] does the source give for `Cc1ccccc1-n1c(O)c(/C=C/C=Nc2ccccc2)c(=O)[nH]c1=O` here?
The Potency was “inactive”.

What about the Potency [2] of the same molecule?
Its Potency is 112 µM (active).

What about the Potency [3] of the same molecule?
Its Potency is “inactive”.

What about the Potency [4] of the same molecule?
Its Potency is “inactive”.

And the Potency [5]?
Its Potency is 39.8 µM (active).

Which results are given for `N=C1/C(=C\c2coc3ccc(O)cc3c2=O)C(=O)N=C2SC=CN12`?
Potency [1]: inactive; Potency [2]: 112 µM (active); Potency [3]: inactive; Potency [4]: inactive; Potency [5]: 44.7 µM (active)

Which Potency [1] does the source give for `COc1cc(/C=C2/C(=O)c3cccc([N+](=O)[O-])c3C2=O)c(Br)cc1O` here?
Its Potency is 23.9 µM (active).

What about the Potency [2] of the same molecule?
The Potency was “inactive”.

What about the outcome [3] of the same molecule?
Its outcome is “inactive; activator; fitted 0.0301 uM [at 12.7 µM]”.

What about the Potency [4] of the same molecule?
Its Potency is “inactive”.

And the Potency [5]?
Its Potency is 31.6 µM (active).

Which Potency [1] does the source give for `Cc1ccc(-c2csc3ncnc(Nc4ccc(C(=O)O)cc4)c23)cc1` here?
Its Potency is “inactive”.

And the Potency [2]?
The Potency was “inactive”.

And the Potency [3]?
Its Potency is “inactive”.

And the Potency [4]?
Its Potency is “inactive”.

What about the Potency [5] of the same molecule?
Its Potency is “inactive”.

For `C(=C(c1ccccc1)c1ccccc1)c1ccccn1`, which Potency [1] is on record?
The Potency was “inactive”.

And the Potency [2]?
The Potency was “inactive”.

And the Potency [3]?
The Potency was 84.9 µM (active).

What about the Potency [4] of the same molecule?
The Potency was “inactive”.

What about the Potency [5] of the same molecule?
The Potency was “inactive”.

For `CCCN1C(=O)c2cccc3c(N4CCCCC4)ccc(c23)C1=O`, which Potency [1] is on record?
The Potency was “inactive”.

And the Potency [2]?
The Potency was 100 µM (active).

And the Potency [3]?
Its Potency is “inactive”.

What about the Potency [4] of the same molecule?
Its Potency is “inactive”.

And the Potency [5]?
The Potency was 39.8 µM (active).

For `CC(=O)Nc1sc2c(c1-c1nc3ccccc3s1)CN(C(C)C)CC2`, which Potency [1] is on record?
Its Potency is “inactive”.

And the activation [2]?
Its activation is 18.6% [at 17.1 µM, percent relative to cAMP agonist control].

What about the Potency [3] of the same molecule?
Its Potency is “inactive”.

And the activity change, negative = inhibition [4]?
The activity change, negative = inhibition was 28.4% [at 30.8 µM].

And the Potency [5]?
The Potency was 10 µM (active).

With `O=C(O)c1ccccc1C1=Nc2ccc(O)cc2Oc2cc(O)ccc21` as the molecule, how does the Potency [6] read?
Its Potency is 13 µM (active).

What about the Potency [1] of the same molecule?
The Potency was “inactive”.

And the activation [2]?
Its activation is 14.2% [at 17.1 µM, percent relative to cAMP agonist control].

What about the Potency [3] of the same molecule?
Its Potency is “inactive”.

And the activity change, negative = inhibition [4]?
The activity change, negative = inhibition was -1.01% [at 30.8 µM].

And the Potency [5]?
The Potency was 15.8 µM (active).

What does the source list for `Cc1ccc[n+](-c2nc([O-])sc2C=O)c1`?
Potency [6]: 4.61 µM (active); Potency [1]: inactive; Potency [2]: 100 µM (active); Potency [3]: inactive; Potency [4]: inactive; Potency [5]: 39.8 µM (active)

For `CC(=O)NC(c1cccc(F)c1)c1nc(-c2ccccc2)cs1` (stereo not given), which Potency [1] is on record?
The Potency was “inactive”.

What about the activation [2] of the same molecule?
Its activation is 10% [at 17.1 µM, percent relative to cAMP agonist control].

And the Potency [3]?
The Potency was “inactive”.

What about the activity change, negative = inhibition [4] of the same molecule?
The activity change, negative = inhibition was -20.8% [at 30.8 µM].

What about the activation [5] of the same molecule?
The activation was 45.7% [at 30.8 µM].

For `Cc1nn(C)c(C)c1N1C(=O)c2cccc3c(N)ccc(c23)C1=O`, which Potency [6] is on record?
Its Potency is 2.59 µM (active).

And the Potency [1]?
The Potency was “inactive”.

What about the Potency [2] of the same molecule?
Its Potency is 5.01 µM (active).

What about the Potency [3] of the same molecule?
Its Potency is “inactive”.

And the activity change, negative = inhibition [4]?
The activity change, negative = inhibition was 353% [at 30.8 µM].

What about the Potency [5] of the same molecule?
Its Potency is 11.2 µM (active).

Which results are given for `O=c1oc2c3c4c(cc2c(C(F)(F)F)c1CCN1CCOCC1)CCCN4CCC3`?
outcome [7]: inactive; Potency [8]: > 20.6 µM; Potency [1]: inactive; Potency [2]: 100 µM (active); Potency [3]: inactive; Potency [4]: inactive; Potency [5]: 17.8 µM (active)
